Results from PubChem BioAssay AID1159580 (chemical genetic matrix, 2015).
About 2,000 (36%) of roughly 5,500 compounds were called active. Roughly 18% stayed inconclusive and do not appear here. Cut-off read from the data, not from the text of the source: active = normalized growth mostly below about 0.91 (no sharp cut-off); inconclusive = no clear call, values can overlap the other calls; inactive = mostly above about 0.92. The list shows a part of the results.

Experiment: chemical genetic growth profiling, strain panel (AID 1159580);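 note: tested at 20 µM; growth read once vehicle control cultures reached saturation at 30 °C; 1 = growth at the plate median or of vehicle wells; lower values mean less growth of the strain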
Conditions: growth OD

Measured: normalized growth

O=C1OCCN1/N=C\c1ccc([N+](=O)[O-])o1
inactive: S. cerevisiae deletion strains, locus YJR075W, strain HOC1, active compounds read low 0.981 | S. cerevisiae deletion strains, locus YKL009W, strain mrt4, active compounds read low 0.915 | S. cerevisiae deletion strains, locus YKL068W, active compounds read low 0.999 | S. cerevisiae deletion strains, locus YKL085W, strain MDH1 (second series), active compounds read low 0.99 | S. cerevisiae deletion strains, locus YKL085W, strain MDH1, active compounds read low 0.99 | S. cerevisiae deletion strains, locus YKL160W, strain elf1, active compounds read low 0.984 | S. cerevisiae deletion strains, locus YKR001C, strain vps1, active compounds read low 0.938 | S. cerevisiae deletion strains, locus YKR026C, strain gcn3, active compounds read low 1 | S. cerevisiae deletion strains, locus YKR091W, strain srl3, active compounds read low 0.997 | S. cerevisiae deletion strains, locus YLL001W, strain dnm1, active compounds read low 0.978 | S. cerevisiae deletion strains, locus YLL026W, active compounds read low 0.988 | S. cerevisiae deletion strains, locus YLL041C, strain sdh2, active compounds read low 1 | S. cerevisiae deletion strains, locus YLR027C, strain aat2, active compounds read low 0.955 | S. cerevisiae deletion strains, locus YLR058C, strain SHM2, active compounds read low 0.967 | S. cerevisiae deletion strains, locus YLR102C, strain apc9, active compounds read low 0.988 | S. cerevisiae deletion strains, locus YLR113W, strain HOG1, active compounds read low 0.869 | S. cerevisiae deletion strains, locus YLR221C, strain rsa3, active compounds read low 0.975 | S. cerevisiae deletion strains, locus YLR258W, strain gsy2, active compounds read low 0.976 | S. cerevisiae deletion strains, locus YLR262C, strain YPT6 (second series), active compounds read low 0.888 | S. cerevisiae deletion strains, locus YLR262C, strain YPT6, active compounds read low 0.683 | S. cerevisiae deletion strains, locus YLR320W, strain mms22, active compounds read low 0.956 | S. cerevisiae deletion strains, locus YLR330W, strain CHS5, active compounds read low 1 | S. cerevisiae deletion strains, locus YLR342W, strain FKS1 (second series), active compounds read low 0.943 | S. cerevisiae deletion strains, locus YLR342W, strain FKS1, active compounds read low 1 | S. cerevisiae deletion strains, locus YLR357W, strain rsc2, active compounds read low 1.03 | S. cerevisiae deletion strains, locus YLR370C, strain arc18, active compounds read low 0.942 | S. cerevisiae deletion strains, locus YLR371W, strain rom2, active compounds read low 0.99 | S. cerevisiae deletion strains, locus YLR384C, strain iki3, active compounds read low 1 | S. cerevisiae deletion strains, locus YLR418C, strain cdc73, active compounds read low 0.847 | S. cerevisiae deletion strains, locus YML016C, strain PPZ1, active compounds read low 0.987 | S. cerevisiae deletion strains, locus YML120C, strain ndi1, active compounds read low 0.965 | S. cerevisiae deletion strains, locus YML124C, strain tub3, active compounds read low 1.01 | S. cerevisiae deletion strains, locus YMR078C, strain ctf18, active compounds read low 0.976 | S. cerevisiae deletion strains, locus YMR125W, strain sto1, active compounds read low 0.93 | S. cerevisiae deletion strains, locus YMR129W, active compounds read low 1 | S. cerevisiae deletion strains, locus YMR205C, strain PFK2, active compounds read low 1.02 | S. cerevisiae deletion strains, locus YMR223W, strain ubp8, active compounds read low 0.91 | S. cerevisiae deletion strains, locus YMR231W, strain pep5, active compounds read low 0.998 | S. cerevisiae deletion strains, locus YMR307W, strain GAS1, active compounds read low 0.761 | S. cerevisiae deletion strains, locus YNL067W, strain RPL9B, active compounds read low 0.97 | S. cerevisiae deletion strains, locus YNL071W, strain lat1, active compounds read low 0.997 | S. cerevisiae deletion strains, locus YNL128W, strain TEP1, active compounds read low 0.997 | S. cerevisiae deletion strains, locus YNL183C, strain NPR1, active compounds read low 0.848 | S. cerevisiae deletion strains, locus YNL209W, strain ssb2, active compounds read low 0.979 | S. cerevisiae deletion strains, locus YNL233W, strain BNI4, active compounds read low 0.987 | S. cerevisiae deletion strains, locus YNL271C, strain bni1, active compounds read low 0.978 | S. cerevisiae deletion strains, locus YNL298W, strain CLA4, active compounds read low 0.95 | S. cerevisiae deletion strains, locus YNL307C, strain MCK1, active compounds read low 0.955 | S. cerevisiae deletion strains, locus YNL322C, strain KRE1 (second series), active compounds read low 0.992 | S. cerevisiae deletion strains, locus YNL322C, strain KRE1, active compounds read low 0.999 | S. cerevisiae deletion strains, locus YNR049C, strain mso1, active compounds read low 1.02 | S. cerevisiae deletion strains, locus YOL006C, strain TOP1, active compounds read low 0.891 | S. cerevisiae deletion strains, locus YOL012C, strain htz1 1.16 | S. cerevisiae deletion strains, locus YOL147C, strain pex11, active compounds read low 0.991 | S. cerevisiae deletion strains, locus YOR001W, strain rrp6, active compounds read low 0.904 | S. cerevisiae deletion strains, locus YOR061W, strain CKA2, active compounds read low 0.988 | S. cerevisiae deletion strains, locus YOR069W, strain VPS5, active compounds read low 0.992 | S. cerevisiae deletion strains, locus YOR070C, strain gyp1, active compounds read low 1.01 | S. cerevisiae deletion strains, locus YOR080W, strain dia2, active compounds read low 0.986 | S. cerevisiae deletion strains, locus YOR083W, strain WHI5, active compounds read low 0.962 | S. cerevisiae deletion strains, locus YOR106W, strain vam3, active compounds read low 0.938 | S. cerevisiae deletion strains, locus YOR136W, strain idh2, active compounds read low 0.959 | S. cerevisiae deletion strains, locus YOR144C, strain elg1, active compounds read low 0.969 | S. cerevisiae deletion strains, locus YOR265W, strain rbl2, active compounds read low 0.997 | S. cerevisiae deletion strains, locus YOR270C, strain vph1, active compounds read low 0.92 | S. cerevisiae deletion strains, locus YOR290C, strain snf2, active compounds read low 0.912 | S. cerevisiae deletion strains, locus YOR316C, strain cot1, active compounds read low 0.999 | S. cerevisiae deletion strains, locus YPL051W, strain arl3, active compounds read low 0.943 | S. cerevisiae deletion strains, locus YPL055C, strain LGE1, active compounds read low 0.882 | S. cerevisiae deletion strains, locus YPL078C, strain atp4, active compounds read low 0.932 | S. cerevisiae deletion strains, locus YPL106C, strain sse1, active compounds read low 0.889 | S. cerevisiae deletion strains, locus YPL240C, strain hsp82, active compounds read low 1.01 | S. cerevisiae deletion strains, locus YPL241C, strain CIN2, active compounds read low 0.988 | S. cerevisiae deletion strains, locus YPL256C, strain CLN2, active compounds read low 0.909 | S. cerevisiae deletion strains, locus YPR119W, strain clb2, active compounds read low 0.989 | S. cerevisiae deletion strains, locus YPR141C, strain kar3, active compounds read low 0.993 | S. cerevisiae deletion strains, locus YPR163C, strain tif3, active compounds read low 0.993 | S. cerevisiae deletion strains, locus YPR167C, strain met16, active compounds read low 0.986 | S. cerevisiae strains, strain wild type, active compounds read low 0.99
active: S. cerevisiae deletion strains, locus YLR039C, strain RIC1, active compounds read low 0.657 | S. cerevisiae deletion strains, locus YLR268W, strain sec22, active compounds read low 0.831 | S. cerevisiae deletion strains, locus YML032C, strain rad52, active compounds read low 0.494 | S. cerevisiae deletion strains, locus YMR058W, strain fet3, active compounds read low 0.79 | S. cerevisiae deletion strains, locus YNL153C, strain GIM3, active compounds read low 0.842 | S. cerevisiae deletion strains, locus YNL248C, strain rpa49, active compounds read low 0.84 | S. cerevisiae deletion strains, locus YNL250W, strain rad50, active compounds read low 0.713 | S. cerevisiae deletion strains, locus YNR052C, strain pop2, active compounds read low 0.899 | S. cerevisiae deletion strains, locus YOR184W, strain ser1, active compounds read low 0.862 | S. cerevisiae deletion strains, locus YOR231W, strain MKK1, active compounds read low 0.777 | S. cerevisiae deletion strains, strain wtn01, active compounds read low 0.87
